{"source": "PubChem BioAssay", "note": "Active and inactive are the calls of the source.", "data": [{"molecular_target": "NADPH oxidase 4 (Homo sapiens) (UniProt Q9NPH5)", "sequence (Q9NPH5 whole entry, looked up)": "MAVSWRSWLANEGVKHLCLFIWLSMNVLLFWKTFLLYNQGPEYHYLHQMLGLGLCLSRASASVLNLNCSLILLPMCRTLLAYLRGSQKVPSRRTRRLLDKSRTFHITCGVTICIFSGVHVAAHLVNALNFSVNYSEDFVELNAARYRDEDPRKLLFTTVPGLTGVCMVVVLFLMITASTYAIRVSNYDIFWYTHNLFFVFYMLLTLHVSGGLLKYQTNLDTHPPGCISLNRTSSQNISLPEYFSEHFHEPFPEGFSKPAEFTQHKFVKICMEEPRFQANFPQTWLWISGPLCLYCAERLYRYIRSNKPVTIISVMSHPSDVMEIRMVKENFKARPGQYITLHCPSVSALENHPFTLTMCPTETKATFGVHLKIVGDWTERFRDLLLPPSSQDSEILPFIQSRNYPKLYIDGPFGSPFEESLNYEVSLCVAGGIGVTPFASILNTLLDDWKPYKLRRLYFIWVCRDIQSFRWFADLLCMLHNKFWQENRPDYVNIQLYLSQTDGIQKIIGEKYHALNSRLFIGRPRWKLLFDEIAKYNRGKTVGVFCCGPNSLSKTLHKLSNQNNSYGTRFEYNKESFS", "assay": "NOX4-dependent H2O2 signal modulators, primary screen, NOX inhibitor project, cell-based, HEK293-NOX4, tetracycline-induced, Amplex Red fluorescence (AID 1160)", "conditions": "45 min, higher = more signal, called active from +8 up or from −8 down", "values": [{"compound": "CCN(CC)c1ccc(N2CC=CC34O[C@@H]5C=CCCOC(=O)C5[C@H]3C(=O)N(C(C)CO)[C@@H]4C2=O)cc1", "note": "(some centres undefined)", "z-score": "0.447 (inactive)"}, {"compound": "COC(=O)[C@@]1(Cc2ccccc2)[C@H]2c3cc(C(=O)N(C)C)n(CCO)c3C[C@H]2CN1C(=O)c1ccccc1", "z-score": "0.111 (inactive)"}, {"compound": "COc1cc(CO)cc(I)c1O[C@H]1C=C(C(=O)NCCO)C[C@@H](NC2CCCCCC2)[C@@H]1O", "z-score": "-0.789 (inactive)"}, {"compound": "O=C1C2C=CC(C(O)c3cccs3)N(Nc3ccc([N+](=O)[O-])cc3)C2C(=O)N1c1ccccc1", "note": "(centres undefined)", "z-score": "-2.75 (inactive)"}, {"compound": "CCOC(=O)C[C@H]1[C@H](OC(=O)c2ccccc2-c2ccccc2)[C@@H](NC(=O)C2CCCCC2)c2cc(OCCCO)ccc2N1C(=O)c1ccc2ccccc2n1", "z-score": "1.23 (inactive)"}, {"compound": "COC(=O)[C@@]1(Cc2ccc(F)cc2)[C@H]2c3cc(C(=O)N4CCCC4)n(Cc4ccccn4)c3C[C@H]2CN1C(=O)c1ccccc1", "z-score": "-1.33 (inactive)"}, {"compound": "C=C(CCCC)/C(=C/C[C@H](OC(=O)c1ccncc1)c1ccccc1OCCO)c1cc(C(=O)OC)ccc1OC", "z-score": "-0.48 (inactive)"}, {"compound": "O=C(NCc1ccccc1)[C@@H]1c2ccccc2C(=O)N(Cc2cc(C(F)(F)F)cc(C(F)(F)F)c2)[C@H]1c1ccc(CO)cc1", "z-score": "0.284 (inactive)"}, {"compound": "COc1ccc([Si](C)(C)[C@H]2[C@H](CCO)O[C@@]3(C(=O)N(Cc4ccc(NC(=O)[C@H](C)O)cc4)c4ccccc43)[C@@H]2C)cc1", "z-score": "1.39 (inactive)"}]}, {"molecular_target": "NADPH oxidase 5 (Homo sapiens) (UniProt Q96PH1)", "sequence (Q96PH1 whole entry, looked up)": "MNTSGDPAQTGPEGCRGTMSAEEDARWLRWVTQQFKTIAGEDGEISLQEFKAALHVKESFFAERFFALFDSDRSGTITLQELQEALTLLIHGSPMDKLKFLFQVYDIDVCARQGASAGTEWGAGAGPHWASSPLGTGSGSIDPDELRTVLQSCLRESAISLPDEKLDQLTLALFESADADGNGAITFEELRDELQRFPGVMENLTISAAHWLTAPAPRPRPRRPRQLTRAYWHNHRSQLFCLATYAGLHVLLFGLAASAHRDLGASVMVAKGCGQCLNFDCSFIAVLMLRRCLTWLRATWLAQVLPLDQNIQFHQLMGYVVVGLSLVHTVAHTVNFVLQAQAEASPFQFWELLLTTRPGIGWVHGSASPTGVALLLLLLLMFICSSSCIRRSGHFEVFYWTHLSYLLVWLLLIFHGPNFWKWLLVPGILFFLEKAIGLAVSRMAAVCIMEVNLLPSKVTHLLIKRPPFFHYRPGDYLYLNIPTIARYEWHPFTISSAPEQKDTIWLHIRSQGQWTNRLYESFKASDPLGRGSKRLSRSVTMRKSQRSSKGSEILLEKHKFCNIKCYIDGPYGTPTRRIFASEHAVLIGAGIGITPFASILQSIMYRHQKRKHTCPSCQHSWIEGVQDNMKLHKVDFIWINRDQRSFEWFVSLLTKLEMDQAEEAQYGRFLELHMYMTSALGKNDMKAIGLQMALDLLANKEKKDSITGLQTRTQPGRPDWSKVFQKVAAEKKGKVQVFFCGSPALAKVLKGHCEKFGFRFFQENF", "assay": "NOX5-dependent H2O2 signal modulators, primary screen, NOX inhibitor project, cell-based, HEK293-NOX5, Amplex Red fluorescence (AID 1161)", "conditions": "HEK293-NOX5, ionomycin, 45 min, higher = more signal", "values": [{"compound": "CC(C)C(=C=CC[C@H](O)c1ccccc1OCCO)C[C@H](O)COCc1ccccc1", "z-score": -2.38}, {"compound": "CC(C)NC(=O)[C@@]1(c2ccc([N+](=O)[O-])cc2)CC(=O)N(CC23CC4CC(CC(C4)C2)C3)[C@@H]1c1ccc(CO)cc1", "z-score": -0.0647}, {"compound": "CC(C)=C1C(=O)C(c2ccccc2)=C2CN3C(=O)N(CCc4ccccc4)C(=O)[C@]3(C)[C@H]21", "z-score": -0.718}, {"compound": "[N-]=[N+]=Nc1ccccc1[C@H]1OC(c2ccc(OCCCO)cc2)=N[C@@]1(Cc1ccccc1)C(=O)NCC(O)CO", "note": "(some centres undefined)", "z-score": 1.31}, {"compound": "COCCCNC(=O)[C@@]1(CCS(=O)(=O)c2ccccc2)COC(c2ccc(OCCCO)cc2)=N1", "z-score": 0.0637}, {"compound": "CC(C)(C)N1CC=CC23O[C@@H]4C=CCOC(=O)[C@@H]4[C@H]2C(=O)N(CCO)[C@@H]3C1=O", "note": "(some centres undefined)", "z-score": 1.59}, {"compound": "CN(C)CCCCNC(=O)[C@H]1C[C@H]2C(=O)NCC(=O)N2[C@H]1c1ccc(O)cc1", "z-score": 1.18}, {"compound": "CC(C)C(O)C1C=CC2C(=O)NC(=O)C2N1Nc1ccccn1", "note": "(centres undefined)", "z-score": -1.79}, {"compound": "O=C1C2C=CC(C(O)c3ccc([N+](=O)[O-])cc3)N(Nc3ccccc3F)C2C(=O)N1c1ccccc1", "note": "(centres undefined)", "z-score": -3.11}, {"compound": "CN(C)CCCC[C@@H]1NC(=O)[C@@H]2C[C@H](C(=O)NCCCCCN)[C@H](c3cccc(OCCO)c3)N2C1=O", "z-score": 1.57}, {"compound": "CC1CC/C=C\\[C@H]2OC34C=CCN(Cc5ccccc5)C(=O)[C@H]3N(CCCCCCO)C(=O)[C@@H]4C2C(=O)O1", "note": "(some centres undefined)", "z-score": 2.2}, {"compound": "C=CCC(OC(C)=O)[C@@H]1[C@@H](N(Cc2cccc3ccccc23)C(=O)c2ccc(-c3ccccc3)cc2)c2cc(OCCCO)ccc2N1C(=O)Cc1ccc2ccccc2c1", "note": "(some centres undefined)", "z-score": 0.311}, {"compound": "CC(C)NC(=O)[C@@]1(C)c2ccccc2C(=O)N(Cc2ccccc2)[C@H]1c1ccc(CO)cc1", "z-score": 0.872}, {"compound": "COC(=O)[C@@]1(Cc2ccccc2)[C@H]2c3cc(C(=O)N4CCCC4)n(Cc4ccc(OC)c(OC)c4)c3C[C@H]2CN1C(=O)c1ccccc1", "z-score": -3.31}, {"compound": "O=C1C[C@@](C(=O)NCc2ccccc2)(c2ccc([N+](=O)[O-])cc2)[C@@H](c2ccc(CO)cc2)N1C1CCCCC1", "z-score": 0.0696}, {"compound": "[N-]=[N+]=Nc1ccccc1[C@@H]1OC(c2ccc(OCCCO)cc2)=N[C@]1(CCS(=O)(=O)c1ccccc1)C(=O)NCC(O)CO", "note": "(some centres undefined)", "z-score": -1.16}, {"compound": "CCOC(=O)C[C@H]1[C@H](OC(=O)c2ccccc2-c2ccccc2)[C@@H](NC(=O)c2ccc3ccccc3c2)c2cc(OCCCO)ccc2N1C(=O)Cc1ccc(OC)cc1", "z-score": 1.01}, {"compound": "CCOC(=O)C[C@H]1[C@H](OC(=O)Cc2ccc3c(c2)OCO3)[C@@H](NC(=O)Cc2ccc(OC)cc2)c2cc(OCCCO)ccc2N1C(=O)Cc1ccc(OC)cc1", "z-score": 0.404}, {"compound": "Cc1ccc(C(C)CC(O)C2C=CC3C(=O)N(C)C(=O)C3N2Nc2ccccc2)o1", "note": "(centres undefined)", "z-score": -3.53}, {"compound": "Cc1ccc(S[C@]2(C(=O)NCC(F)(F)F)CC(=O)N(Cc3ccccc3C(F)(F)F)[C@@H]2c2ccc(CO)cc2)cc1", "z-score": -0.0735}]}]}
